Bioassay records as filed in PubChem.
Rows were chosen to be rich in hits. Some 31% of all compounds tested hit in one or more screens of this group.
CYP2C9 inh – inhibitors of human CYP2C9. 96,000 compounds, 20% hits. inhibition, % at 5 µM. P11712. CYP2C9 Supersomes, luciferin-H conversion, luminescence;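 active means blocking of liver enzyme CYP2C9 beyond about 50% at 5 µM, limit read from the data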
CYP2C9 act – CYP2C9 (human) activation | P11712 | 96,000 compounds, 1.4% hits | activation factor at 5 µM | recombinant CYP2C9, luciferin-H conversion, luminescence; active compounds read high; factor 1 = untreated enzyme, 0 = blocked;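 active means activation factor of 2 or more for CYP2C9 at a 5 µM dose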;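 further: 0 = sulfaphenazole-blocked wells and 1 = vehicle-only wells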
PLAP activator – activates human placental alkaline phosphatase; purified PLAP enzyme, luminescent substrate read-out; active compounds read high; activation fold at 20 µM; 96,000 compounds, 1.2% hits; in the data active means activation fold above about 2
Target sequence (P05187 whole entry, looked up): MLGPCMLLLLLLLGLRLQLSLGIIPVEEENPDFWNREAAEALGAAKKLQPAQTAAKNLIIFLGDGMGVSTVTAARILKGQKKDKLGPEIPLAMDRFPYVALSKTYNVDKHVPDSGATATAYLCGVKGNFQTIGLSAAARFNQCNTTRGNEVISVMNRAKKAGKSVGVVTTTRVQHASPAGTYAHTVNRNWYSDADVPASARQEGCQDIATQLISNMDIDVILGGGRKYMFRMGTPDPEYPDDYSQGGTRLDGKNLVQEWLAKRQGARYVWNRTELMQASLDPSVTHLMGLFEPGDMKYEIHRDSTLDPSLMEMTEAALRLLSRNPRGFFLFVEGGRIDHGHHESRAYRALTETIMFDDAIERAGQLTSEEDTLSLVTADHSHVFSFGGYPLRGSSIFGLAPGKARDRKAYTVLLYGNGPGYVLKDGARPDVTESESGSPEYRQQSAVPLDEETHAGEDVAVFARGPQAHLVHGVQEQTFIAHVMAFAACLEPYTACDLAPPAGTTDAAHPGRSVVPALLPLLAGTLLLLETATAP
CYP2C19 inhib – human CYP2C19 inhibition; inhibition, % at 5 µM; P33261; AID 778; 96,000 compounds, 21% hits; CYP2C19 Supersomes, luciferin-H EGE luminescence, 30 min;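 active means CYP2C19 inhibition above a set limit at 5 µM in the primary screen, cut at about 50% in these data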;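 further: plate controls were negative control wells for no effect and 2.5 mM tranylcypromine positive control for full effect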
CYP2C19 act – increases human CYP2C19 enzyme activity. P33261. recombinant CYP2C19, luciferin-H EGE luminescence; active compounds read high; 0 = fully inhibited enzyme, 1 = untreated enzyme. activation factor at 5 µM. 96,000 tested, under 10 active;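 active means activation factor of at least 2 at 5 µM in the primary screen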;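 further: 0 = wells with 2.5 mM tranylcypromine and 1 = vehicle-only wells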
Starred values were filed as active, the others as inactive.

SMILES	CYP2C9 inh	CYP2C9 act	PLAP activator	CYP2C19 inhib	CYP2C19 act
COc1ccc(Nc2nnc(C)c(=O)[nH]2)cc1	7	0.9	0.8	11	0.9
Cn1nc(C(=O)Nc2cccnc2)c2ccccc2c1=O	13	0.9	0.9	4	1
O=C(Cn1ncn2c(cc3ccccc32)c1=O)NCCC1=CCCCC1	41	0.6	1	99*	0
CCn1c(SCC(=O)N2CCc3ccccc32)nc2c(c1=O)SC(C)C2 (stereo not drawn)	93*	0.1	1	23	0.8
CC1CCc2nc(NC(=O)CN3CCN(Cc4ccc5c(c4)OCO5)CC3)sc2C1 (stereo not drawn)	76*	0.2	1.6	72*	0.3
Cc1onc(COc2ccccc2O)c1Br	10	0.9	0.8	73*	0.3
CC(Oc1ccc(Cl)cc1Cl)c1nc(-c2ccccn2)no1 (stereo not drawn)	92*	0.1	0.9	96*	0
COC(=O)CSC1=NS(=O)(=O)c2ccccc21	-17	1.2	1	-26	1.3
CCOc1ccccc1NC(=O)CSc1nnc(CNC(=O)c2ccco2)o1	24	0.8	1.1	18	0.8
CCOC(=O)C(Cc1ccccc1)NC(=O)CCc1c(C)nc2nc(C)nn2c1C (stereo not drawn)	-11	1.1	1.2	-1	1
O=C(Cn1nnc(-c2ccccc2Cl)n1)NCc1ccc2c(c1)OCO2	94*	0.1	0.9	6	0.9
Cc1ccc(S(=O)(=O)N2CCN(S(=O)(=O)N3CCOCC3)CC2)c(C)c1	-37	1.4	1.3	49	0.5
O=C(Cc1ccccc1)Nc1ccc2oc(-c3ccncc3)nc2c1	10	0.9	1	4	1
CN1C(=O)c2ccccc2N(C)C1c1ccc2c(c1)OCO2 (stereo not drawn)	69*	0.3	1.1	81*	0.2
Cc1cccc(OCC(=O)Nc2ccc(C(=O)NCc3cccnc3)cc2)c1	43	0.6	0.8	53*	0.5
O=C(CN1CCC(NC(=O)c2ccc(F)cc2)CC1)NCc1ccccc1F	5	1	0.9	2	1
Cc1nnc(NC(=O)c2cccc(S(=O)(=O)N3CC(c4ccccc4)CC3=O)c2)s1 (stereo not drawn)	46	0.5	1	-1	1
COc1ccc(CCC(C)NC2C3CC4CC(C3)CC2C4)cc1 (stereo not drawn)	1	1	1.1	6	0.9
O=C(N1CCCCCC1)N1CCN(S(=O)(=O)N2CCCCC2)CC1	33	0.7	1.4	32	0.7
O=C(CSc1nnc(-c2ccco2)n1Cc1ccccc1)OC1CCCCC1	-6	1.1	1	21	0.8
CCOC(=O)c1c(C)[nH]c(C)c1C(=O)CSc1nc(N)cc(=O)[nH]1	50	0.5	1.1	24	0.8
CC1C(C#N)=C(N)OC2=C1C(=O)CCC2 (stereo not drawn)	1	1	0.9	5	1
O=C(OCc1cc(Cl)ccc1OC(F)F)c1cc(S(=O)(=O)O)ccc1O	73*	0.3	1.2	3	1
O=C1NC(c2ccccc2)=C(c2nc3ccccc3s2)C(c2ccc(F)cc2)N1 (stereo not drawn)	50*	0.5	1	55*	0.5
COC(=O)c1sc2ccccc2c1-n1cccc1C(=O)C(=O)Nc1ccc(F)cc1	100*	0	1.1	33	0.7
SMILES	CYP2C9 inh	CYP2C9 act	PLAP activator	CYP2C19 inhib	CYP2C19 act
CCCC(=O)Nc1cccc(-c2nc3ccccc3o2)c1	26	0.7	1	9	0.9
CCOc1ccc(S(=O)(=O)n2nnc3ccccc32)cc1C(C)C	8	0.9	1.2	1	1
CCN(c1cccc(C)c1)S(=O)(=O)c1ccc2[nH]c(=O)c(=O)[nH]c2c1	69*	0.3	1.5	32	0.7
Cc1nnc(SC(C)C(=O)Nc2ncc(Cl)cc2Cl)n1Cc1ccccc1 (stereo not drawn)	12	0.9	1.3	11	0.9
CCCCCOc1ccccc1C(=O)NCCC(=O)O	49	0.5	1.1	34	0.7
Cc1ccc(C)n1-c1ncn[nH]1	-2	1	1.1	8	0.9
CCCCCCCn1c(=N)n(CC(=O)c2ccco2)c2ccccc21	4	1	1	7	0.9
COc1ccc(Cn2c(C)c(C)c(C#N)c2NC(=O)Nc2ccc(Cl)cc2)cc1	16	0.8	1.2	-1	1
COc1ccc(S(=O)(=O)NNC(=O)c2csc(-n3nc(C)cc3C(F)(F)F)n2)cc1OC	54*	0.5	1.1	14	0.9
COCCNC(=O)c1ccc(NS(=O)(=O)c2cc(C)ccc2C)cc1	23	0.8	1.1	3	1
COC(=O)CSc1ncc(OC)c(OC)n1	8	0.9	1	-4	1
Cc1cc2ncn(C(=O)c3c(-c4c(Cl)cccc4Cl)noc3C)c2cc1C	69*	0.3	0.9	72*	0.3
CCOC(=O)c1c(N)sc(C(=O)N2CCCCCC2)c1C	34	0.7	1.2	81*	0.2
C/C(CC(=O)Nc1ccccn1)=N\NC(=O)C(=O)Nc1cccc(Cl)c1C	22	0.8	1	8	0.9
O=S(=O)(CCc1nc2ccccc2o1)c1ccc2ccccc2c1	-169	2.7*	0.9	17	0.8
O=C(CN1CCOCC1)OCCCc1ccccc1	-14	1.1	1.2	66*	0.3
CCc1ccc(N(CC(=O)Nc2ccc(OC)cc2OC)S(C)(=O)=O)cc1	97*	0	1.5	88*	0.1
Cc1ccc(S(=O)(=O)N2CCN(S(=O)(=O)c3ccc4c(c3)OCCO4)CC2)cc1	-10	1.1	0.9	-14	1.1
CC12CN3CC(C)(CN(C1)C3c1cc(Br)ccc1O)C2=O (stereo not drawn)	4	1	1	52*	0.5
CCOc1ccc(-c2nnc(-c3cccs3)o2)cc1	18	0.8	0.9	8	0.9
COc1ccc(CNC(=O)C2COc3ccccc3O2)c(OC)c1 (stereo not drawn)	5	0.9	0.9	78*	0.2
CCc1ccccc1N(CC)C(=O)CCc1nc(-c2ccc(C)cc2)no1	55*	0.5	1.9	27	0.7
Cc1cccc(CSC2=NCCN2C(=O)c2ccc(Br)o2)c1	25	0.7	0.8	73*	0.3
CCOC(=O)Cc1csc(NC(=O)c2ccoc2C)n1	74*	0.3	1.2	93*	0.1
COC(=O)c1ccc(C(C(=O)NCc2ccccc2)N(Cc2cccs2)C(=O)c2cnccn2)cc1 (stereo not drawn)	32	0.7	1.1	7	0.9
O=C(CCC1N=C2c3ccccc3N=C(SCc3ccccc3Cl)N2C1=O)NCc1ccco1 (stereo not drawn)	60*	0.4	1.1	29	0.7
